Assay outcomes: PubChem, National Center for Advancing Translational Sciences (NCATS)
KB-3-1 tox: KB-3-1 parental cell cytotoxicity | KB-3-1 viability, CellTiter-Glo ATP luminescence, 72 h | Potency, µM (highest dose often 46.1 µM), hits mostly cytotoxic | 1.4% of 400,000 active | AID 1347075; further: potency means the concentration at half of the fitted maximal effect; on the % scale 0 is the no-effect control and ±100 the full control effect; nearly all actives have a fitted effect of over 60% in size
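KB-3-1 cells, DMEM (no phenol red) + 10% FBS; compound by pin transfer, 72 h, 37 °C. Readout: CellTiter-Glo luminescence after 10 min. Data normalized, curve-fitted.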
IL1B secr inh: inflammasome signaling inhibition, IL-1 beta readout | THP-1 LPS/ATP IL-1B secretion, AlphaLISA, 16 h; hits give low values | 4.7% of 360,000 active | activity change, % at 57.5 µM | AID 743279; in the data active means activity change below about -50%; inconclusive means mostly about -30% to -49%; further: on the % scale 0 is the no-effect control and ±100 the full control effect
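Secreted IL-1B measured by AlphaLISA bead assay after 16 h compound exposure of THP-1 cells; compounds (final up to 57.5 uM) added 1 h before LPS (250 ng/mL) and ATP (1.25 mM) stimulation; lower signal means less secretion.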
SW480 rerep: DNA re-replication induction in SW480 cells. SW480 DNA re-replication, Hoechst DNA content imaging, 48 h. Potency, µM (highest dose often 46.1 µM), for inactives: at the highest dose re-replication activation, actives largely listed as activators. 1.8% of 340,000 active; further: potency means the concentration at half of the fitted maximal effect; % of control where 0% means no effect; nearly all actives have a fitted effect of over 55% in size
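Image-based read-out: total Hoechst fluorescence of nuclei (405 nm excitation, 500-530 nm emission), with hits raising the fraction of high-intensity nuclei. SW480 colon cells incubated 48 hr with compounds at 37 C.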
MCF10A rereplic: inducers of DNA re-replication in MCF 10A breast cells | MCF 10A DNA re-replication, Hoechst nuclear intensity, 48 h | 2.9% of 350,000 active | Potency, µM (highest dose often 46.1 µM), without a hit: top-dose activity, positive = re-replication, actives largely listed as activators; further: potency means the concentration at half of the fitted maximal effect; % of control where 0% means no effect; nearly all actives have a fitted effect of over 50% in size
KB-V1 cytotox: KB-V1 MDR subline cytotoxicity; KB-V1 MDR cells viability, CellTiter-Glo, 72 h; Potency, µM (series often up to 46.1 µM), actives largely listed as cytotoxic; 3.4% of 400,000 active; further: potency means the concentration at half of the fitted maximal effect; on the % scale 0 is the no-effect control and ±100 the full control effect; nearly all actives have a fitted effect of over 60% in size
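KB-V1, DMEM (no phenol red) + 10% FBS; cpd pin-transferred, titration series; 72 h, 37 degrees C; CellTiter-Glo, luminescence. Data normalized, curve-fit.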
Active calls of the source: *; ! = a repeat was not active; [ ] = another dose, or the depositor's remark. In the library only some 9.9% were active in any assay of this set; here they are far more common. Unless noted, the call rests on the fitted dose curve; in most records, active means well fitted curve in the direction sought with a large enough effect; inconclusive means small, poorly fitted or top-dose-only effect, or another doubt; inactive means no such curve, though single readings can be large; an effect the other way counts as inactive or inconclusive.

Results for CN(Cc1ccccc1)c1ccc(/C=C/c2sc3ccccc3[n+]2C)cc1 ?
KB-3-1 tox: inconclusive; KB-V1 cytotox: inactive

How did CC(=O)OCCN1c2ccccc2Sc2cnccc21 do in these assays?
KB-3-1 tox: 12µM*; IL1B secr inh: inconclusive; KB-V1 cytotox: 15µM*

How did CCCCn1c(CN2CCN(c3cccc(Cl)c3)CC2)nc2c1c(=O)[nH]c(=O)n2C do in these assays?
KB-3-1 tox: inconclusive; IL1B secr inh: 39; SW480 rerep: 5.8µM*; MCF10A rereplic: inconclusive; KB-V1 cytotox: inactive

What do the screens show for `Cc1ccc(CNC(=O)CSc2ccsc2[N+](=O)[O-])cc1`?
KB-3-1 tox: inactive; IL1B secr inh: inconclusive; SW480 rerep: 15%[1.84 µM]; MCF10A rereplic: -25%; KB-V1 cytotox: inactive

What do the screens show for `COc1cccc2[nH]c3c(N4CCc5ccccc5C4)ncnc3c12`?
KB-3-1 tox: inactive; IL1B secr inh: inconclusive; SW480 rerep: -2%; MCF10A rereplic: inconclusive; KB-V1 cytotox: inactive

What do the screens show for `COc1ccc(OC)c(Nc2cc(C)nc3ccccc23)c1`?
KB-3-1 tox: inconclusive; IL1B secr inh: -13; SW480 rerep: 18%; MCF10A rereplic: inconclusive; KB-V1 cytotox: 18µM*

Results for Cc1ccc2c(c1)nnn2C1CCN(C(=O)Nc2ccccc2C)CC1 ?
KB-3-1 tox: inactive; IL1B secr inh: -57*; SW480 rerep: -30%; MCF10A rereplic: -2%; KB-V1 cytotox: inactive

What do the screens show for `COc1cccc(CNC(=O)CSc2cc(C)[nH]c(=O)n2)c1`?
KB-3-1 tox: inconclusive; KB-V1 cytotox: inactive

What do the screens show for `CN(C(=O)c1ccc2c(c1)N(Cc1ccc(F)cc1)C(=O)c1ccccc1S2(=O)=O)C1CCCCC1`?
KB-3-1 tox: inactive; KB-V1 cytotox: inactive

Results for O=C(CCNc1ccc(Cc2ccncc2)cc1)c1cccc([N+](=O)[O-])c1 ?
KB-3-1 tox: inactive; IL1B secr inh: -109*; SW480 rerep: -1%; MCF10A rereplic: inconclusive; KB-V1 cytotox: inactive

How did CCCCCCCC[n+]1c(C)n(-c2ccccc2)c2ccc(NC(C)=O)cc21 do in these assays?
KB-3-1 tox: 4.6µM*; IL1B secr inh: -103*; SW480 rerep: 9%; MCF10A rereplic: 28%; KB-V1 cytotox: inactive

Results for COc1ccc(C(=O)N(C)CC2CCN(CCc3cccc(C(F)(F)F)c3)CC2)cc1C ?
KB-3-1 tox: inactive; IL1B secr inh: -61*; SW480 rerep: inconclusive; MCF10A rereplic: inconclusive; KB-V1 cytotox: inactive

What do the screens show for `CCOC(=O)N1CCN(c2ccncc2S(=O)(=O)N2CCCCC2)CC1`?
KB-3-1 tox: inactive; IL1B secr inh: 27; SW480 rerep: 1%; MCF10A rereplic: inconclusive; KB-V1 cytotox: inconclusive

How did Cc1ccsc1C(=O)Nc1ccc2c(c1)OCCO2 do in these assays?
KB-3-1 tox: inconclusive; IL1B secr inh: 36; SW480 rerep: -1%; MCF10A rereplic: 16%; KB-V1 cytotox: 21µM*

How did COc1ccc2cc3c(N)nn(C(=O)c4ccc(F)cc4)c3nc2c1 do in these assays?
KB-3-1 tox: inactive; IL1B secr inh: inconclusive; SW480 rerep: inconclusive; MCF10A rereplic: inconclusive; KB-V1 cytotox: inconclusive

What do the screens show for `O=C1ON=C(c2ccccc2)/C1=C/c1ccc(O)cc1`?
KB-3-1 tox: inactive; IL1B secr inh: -99*; SW480 rerep: 21%; MCF10A rereplic: 21%; KB-V1 cytotox: inactive

Results for C=CCN1C(=O)C2(NC(=O)c3ccccc3N2)c2ccccc21 (centres undefined) ?
KB-3-1 tox: inconclusive; IL1B secr inh: 53; SW480 rerep: 18µM*; MCF10A rereplic: inconclusive; KB-V1 cytotox: inconclusive

How did COc1ccc(-c2csc(N(C)C(=O)c3cccs3)n2)cc1 do in these assays?
KB-3-1 tox: inactive; IL1B secr inh: -60*; SW480 rerep: -3%; MCF10A rereplic: inconclusive; KB-V1 cytotox: inactive

What do the screens show for `COc1ccc(-n2c(N)c(C(=O)NCc3ccco3)c3nc4ccccc4nc32)cc1`?
KB-3-1 tox: inactive; IL1B secr inh: inconclusive; SW480 rerep: -4%; MCF10A rereplic: 4%; KB-V1 cytotox: inactive
